The record followed here is PubChem BioAssay (Tox21).

Records with an inconclusive call do not appear. The source made the active and inactive calls. Unless noted, calls follow the shape of the dose curve; as a rule, active = well fitted curve in the direction sought with a large enough effect in the repeat runs; inconclusive = weak or mixed curves; inactive = no such curve, though single readings can be large; an effect the other way counts as inactive or inconclusive.

Assay [1] is described as follows: qHTS assay to identify small molecule agonists of the peroxisome proliferator-activated receptor delta (PPARd) signaling pathway - cell viability counter screen (AID 743211). Also: nearly all actives have a fitted effect of over 55% in size. Also: potency is read from the fitted curve at half-maximal effect. In short, it runs like this: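 Viability was measured as CellTiter-Glo luminescence (30 min, room temperature) in the same wells as the beta-lactamase readout. GeneBLAzer PPARd UAS-bla HEK293H cells received compound after 5 h plating and were incubated 17 h at 37 C.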
(Quantitative high-throughput screening tests each substance at several concentrations.)

The nature of assay [2]: qHTS assay to identify small molecule antagonists of the peroxisome proliferator-activated receptor delta (PPARd) signaling pathway - cell viability counter screen (AID 743213). Also: nearly all actives have a fitted effect of over 50% in size. Also: potency is read from the fitted curve at half-maximal effect. In short, it runs like this: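 Viability counter-screen, qHTS format: PPARd-bla HEK293H, L165041 300 nM final, 17 h compound exposure at 37 C, CellTiter-Glo luminescence after 30 min RT.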
Assay [3] can be described thus: qHTS assay to identify small molecule agonists of the farnesoid-X-receptor (FXR) signaling pathway - cell viability counter screen (AID 743218). Also: nearly all actives have a fitted effect of over 45% in size. Also: potency is read from the fitted curve at half-maximal effect. In short, it runs like this: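 Cytotoxicity counter-screen run in parallel, same wells: FXR-UAS-bla HEK 293T cells dosed 16 h at 37 C, viability read by CellTiter-Glo luminescence after 30 min at room temperature.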
The target of assay [4] is Bile acid receptor (Homo sapiens) (UniProt Q96RI1). The assay can be described thus: qHTS assay to identify small molecule agonists of the farnesoid-X-receptor (FXR) signaling pathway (AID 743220; active = well fitted activation curve with a large enough effect in the signal ratio in the repeat runs, not every such curve was filed as active; the % refers to the signal ratio). An outline of the steps: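 Beta-lactamase reporter under UAS control in GeneBLAzer FXR HEK 293T cells (5000/well) measured with LiveBLAzer FRET substrate after 2 h at room temperature. Compound exposure lasted 16 h at 37C.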

Assay [5] in a line: qHTS assay to identify small molecule antagonists of the farnesoid-X-receptor (FXR) signaling pathway - cell viability counter screen (AID 743221; active = well fitted cell-killing curve with a large enough effect in the repeat runs, not every such curve was filed as active; also: nearly all actives have a fitted effect of over 50% in size; also: potency is read from the fitted curve at half-maximal effect). In short, it runs like this: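 Cytotoxicity counter screen run in the FXR-bla reporter wells: HEK 293T cells exposed to compound with 50 uM (final) chenodeoxycholic acid for 16 h, 37 C, then viability measured by CellTiter-Glo luminescence after 30 min, room temperature.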

The target in assay [6] is Peroxisome proliferator-activated receptor delta (Homo sapiens) (UniProt Q03181). The assay can be described thus: qHTS assay to identify small molecule agonists of the peroxisome proliferator-activated receptor delta (PPARd) signaling pathway (AID 743212; calls by dose curve). An outline of the steps: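 Quantitative high-throughput agonist screen in a HEK293H beta-lactamase reporter line under UAS control. Compounds in DMSO, at 37 C. Fluorescence read after 2 h with FRET substrate at room temperature.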

Assay [7] concerns the target Bile acid receptor (Homo sapiens) (UniProt Q96RI1). Nature of the assay: qHTS assay to identify small molecule antagonists of the farnesoid-X-receptor (FXR) signaling pathway (AID 743217; active = well fitted inhibition curve with a large enough effect in the signal ratio in the repeat runs, not every such curve was filed as active; the % refers to the signal ratio; also: potency is read from the fitted curve at half-maximal effect). In short, it runs like this:
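Antagonist mode against 50 uM (final) chenodeoxycholic acid stimulation in FXR-bla HEK 293T cells, 16 h at 37 °C. Inhibition detected as reduced beta-lactamase activity via LiveBLAzer B/G FRET fluorescence after 2 h at room temperature.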

Assay [8] has as its target Vitamin D3 receptor (Homo sapiens) (UniProt P11473). The assay can be described thus: qHTS assay to identify small molecule agonists of the vitamin D receptor (VDR) signaling pathway (AID 743222; calls by dose curve). In short, it runs like this: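 Quantitative HTS agonist-mode screen: compounds in DMSO were pin-transferred onto VDR-bla cells and incubated 16 h at 37C, 5% CO2. Reporter activity was detected with LiveBLAzer B/G FRET substrate after 2 h at room temperature.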

For assay [9] the target is unchanged. The assay can be described thus: qHTS assay to identify small molecule antagonists of the vitamin D receptor (VDR) signaling pathway (AID 743223; active = well fitted inhibition curve with a large enough effect in the signal ratio in the repeat runs, not every such curve was filed as active; the % refers to the signal ratio). An outline of the steps: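 Antagonist mode: compound added to VDR-bla cells alongside agonist 1alpha,25-dihydroxyvitamin D3 (3 nM final), incubation 16 h at 37C. Read-out is LiveBLAzer FRET fluorescence, 2 h at room temperature.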

Assay [10] addresses Peroxisome proliferator-activated receptor delta (Homo sapiens) (UniProt Q03181). Nature of the assay: qHTS assay to identify small molecule antagonists of the peroxisome proliferator-activated receptor delta (PPARd) signaling pathway (AID 743215; active = well fitted inhibition curve with a large enough effect in the signal ratio in the repeat runs, not every such curve was filed as active; the % refers to the signal ratio;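 also: cells stimulated with agonist L165041 at 300 nM final during compound exposure; potency is read from the fitted curve at half-maximal effect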). An outline of the steps:
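Inhibition of L165041-driven (300 nM final) PPARd signaling is scored in HEK293H UAS-bla cells. Exposure lasts 17 h at 37 C; beta-lactamase activity is then read by FRET substrate fluorescence after 2 h at room temperature.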

Sequence of Vitamin D3 receptor (Homo sapiens) (P11473 whole entry, looked up): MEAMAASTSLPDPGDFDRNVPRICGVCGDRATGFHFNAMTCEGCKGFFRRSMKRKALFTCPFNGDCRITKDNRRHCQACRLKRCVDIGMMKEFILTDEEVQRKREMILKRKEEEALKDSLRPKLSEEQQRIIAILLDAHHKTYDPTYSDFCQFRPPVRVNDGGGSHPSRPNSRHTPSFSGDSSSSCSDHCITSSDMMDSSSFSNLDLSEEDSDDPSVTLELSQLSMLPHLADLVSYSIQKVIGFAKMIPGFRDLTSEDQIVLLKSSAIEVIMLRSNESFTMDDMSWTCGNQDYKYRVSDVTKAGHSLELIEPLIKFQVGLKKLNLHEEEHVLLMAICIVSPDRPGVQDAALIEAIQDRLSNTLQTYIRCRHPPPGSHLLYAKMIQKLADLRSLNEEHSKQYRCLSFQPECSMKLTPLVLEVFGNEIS
Sequence of Bile acid receptor (Homo sapiens) (Q96RI1 whole entry, looked up): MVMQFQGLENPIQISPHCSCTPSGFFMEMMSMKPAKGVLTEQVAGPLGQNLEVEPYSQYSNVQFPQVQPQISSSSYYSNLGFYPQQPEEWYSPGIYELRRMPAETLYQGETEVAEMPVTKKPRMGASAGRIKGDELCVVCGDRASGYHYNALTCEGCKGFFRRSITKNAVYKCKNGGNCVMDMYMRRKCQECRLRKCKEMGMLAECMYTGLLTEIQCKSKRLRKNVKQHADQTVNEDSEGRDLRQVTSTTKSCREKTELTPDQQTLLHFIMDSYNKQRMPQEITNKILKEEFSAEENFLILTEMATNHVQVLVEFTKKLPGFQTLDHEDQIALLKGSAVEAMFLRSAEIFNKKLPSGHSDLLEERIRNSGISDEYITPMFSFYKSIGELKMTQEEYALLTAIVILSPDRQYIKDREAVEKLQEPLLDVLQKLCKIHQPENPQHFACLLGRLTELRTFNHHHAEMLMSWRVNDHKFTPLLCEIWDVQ
Sequence of Peroxisome proliferator-activated receptor delta (Homo sapiens) (Q03181 whole entry, looked up): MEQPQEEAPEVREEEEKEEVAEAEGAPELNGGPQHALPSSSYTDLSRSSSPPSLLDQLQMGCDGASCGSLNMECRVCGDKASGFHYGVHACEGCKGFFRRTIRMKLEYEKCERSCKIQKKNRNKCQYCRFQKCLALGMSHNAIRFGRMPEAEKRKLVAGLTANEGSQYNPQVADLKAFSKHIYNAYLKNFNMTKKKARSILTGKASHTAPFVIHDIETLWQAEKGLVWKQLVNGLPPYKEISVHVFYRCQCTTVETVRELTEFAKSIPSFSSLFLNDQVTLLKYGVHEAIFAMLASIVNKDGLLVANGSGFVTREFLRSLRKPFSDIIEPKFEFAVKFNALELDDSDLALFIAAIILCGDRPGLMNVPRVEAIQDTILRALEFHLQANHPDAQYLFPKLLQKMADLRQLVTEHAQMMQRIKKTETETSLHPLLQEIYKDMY

As to `Cn1cc(C2=C(c3cn(C4CCN(Cc5ccccn5)CC4)c4ccccc34)C(=O)NC2=O)c2ccccc21`, the Potency entry in [1], in assay [2] and in assay [5] was “inactive” each time. Also, the Potency in assay [3] was 16.8 µM (active). Also, the molecule was called inactive in assay [4].
Take `CC(C)(C)C(O)/C(=C\c1ccc(Cl)cc1Cl)n1cncn1` (configuration not stated): in assay [1], the Potency is 66.5 µM (active). Also, in assay [6], the Potency entry was “inactive”. Also, in [4], the molecule was classed as inactive.
With `Nc1ccccc1C(=O)OC/C=C/c1ccccc1`, the Potency in assay [1] is 39 µM (active). Moreover, the Potency entry in assay [6], in assay [2] and in assay [5] was “inactive” in each case.
Consider `N#CNC#N`, for which the Potency entry in assay [1], in assay [2], in [7], in assay [3], in [5] and in assay [8] was “inactive” throughout. For the same molecule, the Potency entry in [9] is “inactive”. The result in assay [4] was inactive.
Turning to `Clc1ccc(CCC(Cn2ccnc2)Sc2c(Cl)cccc2Cl)cc1` (configuration not stated), in assay [1], the Potency was 29.8 µM (active). The Potency entry in assay [6] and in assay [8] was “inactive” in each case.
With `CC(C)CC(C)Nc1ccc(Nc2ccccc2)cc1` (configuration not stated), the Potency in assay [1] and in [2] was 38.3 µM (active) each time.
`CCCN(CCC)c1c([N+](=O)[O-])cc(S(N)(=O)=O)cc1[N+](=O)[O-]`: the Potency is 20.8 µM (active) in assay [1]; 37 µM (active) in assay [2]; 58.6 µM (active) in assay [10]; 58.6 µM (active) in assay [7]; 52.2 µM (active) in assay [5].
As to `CN(C)C1CSSSC1`, the Potency result in [1], in [6], in assay [2], in assay [5] and in [8] was “inactive” in each case.
As to `CC1(C)CN=C(NN=C(/C=C/c2ccc(C(F)(F)F)cc2)/C=C/c2ccc(C(F)(F)F)cc2)NC1`, the Potency in [1] was 7.76 µM (active); in assay [2], 6.92 µM (active); in [7] it was 19.5 µM (active); in [3] it was 11 µM (active); in assay [5] it was 15.5 µM (active).
In the case of `O=C/C(Cl)=C(/Cl)C(=O)O`, the Potency result in [1], in [6], in assay [2], in [5] and in assay [8] was “inactive” each time.
Regarding `ClCc1ccc(Cl)cc1Cl`, the Potency entry in assay [1], in [6], in assay [2], in assay [3], in assay [5] and in assay [8] was “inactive” in each case. In addition, the Potency entry in assay [9] is “inactive”.
